About 8,800 targets were measured; listed, in parts, are those with a hit and a random draw of the rest. About 0.5% of all pairs of compound and target were hits.
Columns and labels:
Assay in all cases: log2 fold change, soluble protein after heating vs DMSO (PISA); higher = thermal stabilisation; K562 lysate, 10 uM; active = over 0.2 and 3.5 SD of the protein, either way, in both replicates (recomputed)
[1] = compound: CN1CC[C@H](c2c(O)cc(O)c3c(=O)cc(-c4ccccc4Cl)oc23)[C@H](O)C1 [alvocidib]
Outline: (§1)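 Thermal stability, expressed as log-two fold change relative to solvent controls, is given from duplicates. Crude K562 extract in PBS pH 7.4 with 1 mM MgCl2, at 1 mg/mL protein, was treated with 10 μM compound for 30 min and heated in aliquots for 3 min across 48°C-58°C. After pooling, adjustment to 0.5% NP-40 at 4°C and centrifugation at 21,000xg for 90 min, supernatant protein was measured by TMTpro 16plex LC-MS/MS with channel sums equalised.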

[2] = compound: CN1CCc2c(c3ccccc3n2Cc2ccc(C(=O)NO)cc2)C1 [Tubastatin A]
Outline: as §1

[3] = compound: CNC(=O)C1=CC=CC=C1NC2=NC(=NC=C2Cl)NC3=C(C=C(C=C3)N4CCOCC4)OC
Outline: as §1

[4] = compound: CNC(=O)c1ccc(Nc2ncc(C(F)(F)F)c(NCc3nccnc3N(C)S(C)(=O)=O)n2)cc1 [defactinib]
Outline: as §1

[5] = compound: CNc1nc(-c2ccc3c(N)n[nH]c3c2)cc(N2C[C@@H](C(=O)NC3CCCCC3)CC[C@H]2C)n1
Outline: as §1

[6] = compound: COC(=O)N[C@@H](C)CNc1nccc(-c2cn(C(C)C)nc2-c2cc(Cl)cc(NS(C)(=O)=O)c2F)n1 [encorafenib]
Outline: as §1

[7] = compound: COC(=O)[C@H](CCSC)NC(=O)C1=C(C=C(C=C1)NC[C@H](CS)N)C2=CC=CC=C2
Outline: as §1

[8] = compound: COc1cc(Nc2ncc3c(n2)-c2ccc(Cl)cc2C(c2c(F)cccc2OC)=NC3)ccc1C(=O)O [alisertib]
Outline: as §1

[9] = compound: COc1cc2nc(-c3cc(F)ccc3O)nc(N[C@@H]3CNC[C@H]3C(C)(C)O)c2cc1OC
Outline: as §1

[10] = compound: COc1cc2ncnc(Nc3ccc(F)c(Cl)c3)c2cc1OCCCN1CCOCC1 [gefitinib]
Outline: as §1

[11] = compound: CS(=O)(=O)CCNCc1ccc(-c2ccc3ncnc(Nc4ccc(OCc5cccc(F)c5)c(Cl)c4)c3c2)o1 [lapatinib]
Outline: as §1

[12] = compound: CS(=O)(=O)N1CCN(Cc2cc3nc(-c4cccc5[nH]ncc45)nc(N4CCOCC4)c3s2)CC1 [pictilisib]
Outline: as §1

[13] = compound: C[C@@H](Oc1cc(-c2cnn(C3CCNCC3)c2)cnc1N)c1c(Cl)ccc(F)c1Cl [crizotinib]
Outline: as §1

[14] = compound: C[C@H](C1=CC=C(C=C1)C(=O)NC2=C3C=CNC3=NC=C2)N
Outline: as §1

[15] = compound: C[C@H](Nc1ncnc2nc[nH]c12)c1cc2cccc(Cl)c2c(=O)n1-c1ccccc1 [duvelisib]
Outline: as §1

[16] = compound: Cc1cc(Nc2cc(CN3CCOCC3)c3nc(C)c(Cc4ccc(Cl)cc4F)n3n2)n[nH]1 [gandotinib]
Outline: as §1

[17] = compound: Cc1cc(Nc2cc(N3CCN(C)CC3)nc(Sc3ccc(NC(=O)C4CC4)cc3)n2)n[nH]1 [tozasertib]
Outline: as §1

[18] = compound: Cc1ccc(-n2nc(C(C)(C)C)cc2NC(=O)Nc2ccc(OCCN3CCOCC3)c3ccccc23)cc1 [doramapimod]
Outline: as §1

[19] = compound: Cc1ccc(NC(=O)c2ccc(CN3CC[C@H](N(C)C)C3)c(C(F)(F)F)c2)cc1Nc1nccc(-c2cncnc2)n1 [bafetinib]
Outline: as §1

[20] = compound: Cc1cccc(CC(=O)N2CCc3c2ccc(-c2cn(C)c4ncnc(N)c24)c3F)n1
Outline: as §1

Measured: log2 fold change

POLD3 (UniProt Q15054)
inactive: [1] 0.041 | [2] -0.032 | [3] 0.099 | [4] -0.033 | [5] -0.03 | [6] 0.021 | [7] 0.048 | [8] -0.025 | [9] 0.007 | [10] -0.018 | [11] 0.03 | [12] -0.046 | [13] -0.056 | [14] 0.022 | [15] -0.033 | [16] -0.079 | [17] 0.021 | [18] 0.001 | [19] -0.031 | [20] -0.038

POLR2M (UniProt P0CAP2)
Sequence of UniProt P0CAP2 (P0CAP2 whole entry, looked up): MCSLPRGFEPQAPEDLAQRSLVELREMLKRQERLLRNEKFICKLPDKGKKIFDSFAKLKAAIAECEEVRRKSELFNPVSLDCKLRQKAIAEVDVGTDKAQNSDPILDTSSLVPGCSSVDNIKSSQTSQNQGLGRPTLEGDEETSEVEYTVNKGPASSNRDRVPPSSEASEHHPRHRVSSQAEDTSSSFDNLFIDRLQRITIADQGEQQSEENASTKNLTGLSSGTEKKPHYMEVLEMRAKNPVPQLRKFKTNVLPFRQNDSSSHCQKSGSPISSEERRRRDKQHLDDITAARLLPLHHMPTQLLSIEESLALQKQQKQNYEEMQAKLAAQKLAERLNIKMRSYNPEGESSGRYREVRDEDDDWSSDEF
inactive: [1] -0.002 | [2] 0.031 | [3] 0.021 | [4] 0.037 | [5] 0.035 | [7] -0.047 | [8] -0.011 | [9] 0.019 | [10] 0.027 | [11] -0.034 | [12] -0.055 | [13] 0.016 | [14] -0.031 | [15] 0.015 | [16] 0.02 | [17] 0.185 | [18] 0.009 | [19] -0.011 | [20] 0.041
active: [6] 0.33

PDXDC1 (UniProt Q6P996)
Sequence of UniProt Q6P996 (Q6P996 whole entry, looked up): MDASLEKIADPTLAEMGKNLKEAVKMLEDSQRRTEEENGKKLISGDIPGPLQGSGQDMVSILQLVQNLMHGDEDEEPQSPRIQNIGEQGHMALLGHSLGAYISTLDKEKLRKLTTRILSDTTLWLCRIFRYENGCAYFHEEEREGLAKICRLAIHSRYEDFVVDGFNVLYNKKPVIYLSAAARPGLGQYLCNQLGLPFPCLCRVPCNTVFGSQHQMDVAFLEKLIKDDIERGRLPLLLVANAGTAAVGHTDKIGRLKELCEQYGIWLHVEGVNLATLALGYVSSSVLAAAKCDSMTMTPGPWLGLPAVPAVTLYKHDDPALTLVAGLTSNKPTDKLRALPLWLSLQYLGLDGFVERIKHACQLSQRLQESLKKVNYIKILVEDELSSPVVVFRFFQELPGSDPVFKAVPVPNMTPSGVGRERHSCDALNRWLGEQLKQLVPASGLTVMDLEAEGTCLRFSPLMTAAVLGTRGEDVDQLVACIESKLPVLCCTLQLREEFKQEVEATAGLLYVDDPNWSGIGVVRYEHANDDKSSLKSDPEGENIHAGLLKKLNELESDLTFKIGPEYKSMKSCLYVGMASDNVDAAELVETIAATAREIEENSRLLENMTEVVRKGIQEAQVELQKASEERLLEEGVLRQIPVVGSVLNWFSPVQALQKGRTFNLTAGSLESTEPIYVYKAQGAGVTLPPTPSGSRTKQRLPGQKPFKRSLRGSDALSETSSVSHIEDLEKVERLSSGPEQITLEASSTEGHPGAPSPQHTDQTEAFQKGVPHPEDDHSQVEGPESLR
inactive: [1] -0.005 | [2] -0.065 | [3] -0.007 | [4] 0.034 | [5] 0.088 | [6] 0.058 | [7] 0.085 | [8] 0.049 | [9] -0.006 | [10] 0.032 | [11] -0.025 | [12] -0.019 | [13] -0.056 | [14] -0.011 | [15] 0.019 | [16] 0 | [17] 0.01 | [18] 0.007 | [19] -0.128 | [20] 0.062

PDAP1 (UniProt Q13442)
Sequence of UniProt Q13442 (Q13442 whole entry, looked up): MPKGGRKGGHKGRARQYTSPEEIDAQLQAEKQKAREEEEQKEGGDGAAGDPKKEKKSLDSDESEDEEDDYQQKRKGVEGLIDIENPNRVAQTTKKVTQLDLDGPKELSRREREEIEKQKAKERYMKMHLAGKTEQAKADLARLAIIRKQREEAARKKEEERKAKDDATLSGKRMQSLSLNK
active: [14] -0.232
inactive: [1] -0.074 | [2] 0.063 | [3] 0.004 | [4] -0.012 | [5] 0.109 | [6] -0.038 | [7] -0.017 | [8] 0.006 | [9] 0.018 | [10] -0.029 | [11] -0.004 | [12] 0.03 | [13] 0.043 | [15] -0.043 | [16] 0.135 | [17] -0.026 | [18] -0.03 | [19] 0.006 | [20] 0.089

PFAS (UniProt O15067)
inactive: [1] -0.015 | [2] -0.01 | [3] 0.009 | [4] 0.022 | [5] 0 | [6] -0.004 | [7] 0.119 | [8] 0.009 | [9] -0.011 | [10] -0.009 | [11] -0.01 | [12] -0.011 | [13] -0.067 | [14] -0.011 | [15] -0.009 | [16] 0.002 | [17] -0.008 | [18] 0.035 | [19] -0.028 | [20] 0.019

PI4KA (UniProt P42356)
inactive: [1] -0.006 | [2] -0.165 | [3] 0.035 | [4] 0.006 | [5] -0.029 | [6] 0.026 | [7] -0.005 | [8] 0.028 | [9] 0.019 | [10] 0 | [11] -0.03 | [12] 0.097 | [13] -0.005 | [14] -0.043 | [15] 0.189 | [16] -0.033 | [17] 0.013 | [18] -0.002 | [19] -0.075 | [20] 0.073

PHKB isoform 3 (UniProt Q93100)
inactive: [1] 0.04 | [2] -0.099 | [3] 0.223 | [4] -0.006 | [5] -0.018 | [6] -0.019 | [7] 0.015 | [8] 0.006 | [9] 0.107 | [10] 0.03 | [11] -0.042 | [12] 0.025 | [13] 0.026 | [14] -0.126 | [15] -0.025 | [16] 0.127 | [17] -0.021 | [18] -0.061 | [19] -0.012 | [20] 0.027

PIGO (UniProt Q8TEQ8)
Sequence of UniProt Q8TEQ8 (Q8TEQ8 whole entry, looked up): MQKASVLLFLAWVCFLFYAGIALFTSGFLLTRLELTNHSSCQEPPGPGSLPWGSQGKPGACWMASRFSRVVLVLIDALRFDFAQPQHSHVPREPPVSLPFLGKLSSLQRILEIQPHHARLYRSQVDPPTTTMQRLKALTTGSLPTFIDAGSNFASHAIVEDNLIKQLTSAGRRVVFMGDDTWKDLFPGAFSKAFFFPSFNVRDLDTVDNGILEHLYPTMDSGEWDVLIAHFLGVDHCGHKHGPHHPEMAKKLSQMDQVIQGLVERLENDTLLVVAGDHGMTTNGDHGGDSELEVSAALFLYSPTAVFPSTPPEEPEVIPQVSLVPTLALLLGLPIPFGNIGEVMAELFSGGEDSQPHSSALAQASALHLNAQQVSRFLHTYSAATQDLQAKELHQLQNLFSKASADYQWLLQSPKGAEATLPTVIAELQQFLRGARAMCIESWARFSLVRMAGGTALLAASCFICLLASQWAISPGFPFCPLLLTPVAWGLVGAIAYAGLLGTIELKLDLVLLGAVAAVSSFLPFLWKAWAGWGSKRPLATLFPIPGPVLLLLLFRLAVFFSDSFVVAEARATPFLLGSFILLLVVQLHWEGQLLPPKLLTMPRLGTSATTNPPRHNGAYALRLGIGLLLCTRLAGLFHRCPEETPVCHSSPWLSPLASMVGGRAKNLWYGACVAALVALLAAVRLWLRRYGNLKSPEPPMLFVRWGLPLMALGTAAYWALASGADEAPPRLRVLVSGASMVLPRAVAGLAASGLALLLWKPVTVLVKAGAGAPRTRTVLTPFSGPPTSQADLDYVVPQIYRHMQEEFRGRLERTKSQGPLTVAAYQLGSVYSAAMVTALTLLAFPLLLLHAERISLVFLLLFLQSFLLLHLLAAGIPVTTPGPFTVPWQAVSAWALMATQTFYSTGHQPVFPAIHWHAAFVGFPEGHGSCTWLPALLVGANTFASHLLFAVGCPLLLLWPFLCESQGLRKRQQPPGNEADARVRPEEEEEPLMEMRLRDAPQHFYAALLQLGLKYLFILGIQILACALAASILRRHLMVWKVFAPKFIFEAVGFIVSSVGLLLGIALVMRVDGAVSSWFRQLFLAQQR
inactive: [1] 0.038 | [2] -0.112 | [3] -0.095 | [4] 0.046 | [5] 0.143 | [6] 0.019 | [7] -0.121 | [8] 0.061 | [9] -0.073 | [10] 0.013 | [11] 0.047 | [12] 0.133 | [13] -0.02 | [14] 0.019 | [15] 0.076 | [16] -0.193 | [17] 0.117 | [18] -0.186 | [19] -0.026 | [20] 0.037

PDXK (UniProt O00764)
Sequence of UniProt O00764 (O00764 whole entry, looked up): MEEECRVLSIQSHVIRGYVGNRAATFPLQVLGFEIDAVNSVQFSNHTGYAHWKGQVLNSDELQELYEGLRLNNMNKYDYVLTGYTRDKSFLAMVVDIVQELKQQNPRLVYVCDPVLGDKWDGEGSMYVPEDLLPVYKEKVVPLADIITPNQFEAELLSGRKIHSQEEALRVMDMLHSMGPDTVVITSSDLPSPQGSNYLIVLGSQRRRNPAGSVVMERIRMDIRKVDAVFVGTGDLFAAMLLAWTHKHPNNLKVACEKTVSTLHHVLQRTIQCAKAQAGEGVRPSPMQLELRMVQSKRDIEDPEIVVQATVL
inactive: [1] -0.031 | [2] -0.005 | [3] 0.027 | [4] 0.047 | [5] 0.06 | [6] -0.032 | [7] -0.012 | [8] -0.038 | [9] 0.016 | [10] -0.022 | [11] -0.026 | [12] 0.014 | [13] 0.004 | [14] -0.134 | [15] 0.041 | [16] 0.109 | [17] -0.014 | [18] -0.072 | [19] 0.046 | [20] 0.083

PIKFYVE (UniProt Q9Y2I7)
inactive: [1] -0.049 | [2] -0.126 | [3] 0.032 | [4] 0.078 | [5] -0.031 | [6] 0.044 | [7] 0.088 | [8] 0.031 | [9] 0.004 | [10] -0.005 | [11] -0.039 | [12] -0.06 | [13] -0.002 | [14] -0.058 | [15] -0.013 | [16] 0.01 | [17] -0.014 | [18] 0.029 | [19] -0.053 | [20] 0.066

POMP (UniProt Q9Y244)
Sequence of UniProt Q9Y244 (Q9Y244 whole entry, looked up): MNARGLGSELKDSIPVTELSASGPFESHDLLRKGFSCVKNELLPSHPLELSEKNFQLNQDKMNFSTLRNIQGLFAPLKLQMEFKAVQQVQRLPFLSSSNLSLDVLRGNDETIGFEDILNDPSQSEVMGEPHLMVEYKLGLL
inactive: [1] 0.072 | [2] -0.061 | [3] 0.035 | [4] 0.024 | [5] -0.03 | [6] 0.074 | [7] -0.002 | [8] -0.013 | [9] -0.033 | [10] -0.093 | [11] 0.048 | [12] 0.031 | [13] -0.054 | [14] 0.221 | [15] 0.11 | [16] -0.063 | [17] 0.022 | [18] 0.038 | [19] 0.017 | [20] -0.038

PIR (UniProt O00625)
Sequence of UniProt O00625 (O00625 whole entry, looked up): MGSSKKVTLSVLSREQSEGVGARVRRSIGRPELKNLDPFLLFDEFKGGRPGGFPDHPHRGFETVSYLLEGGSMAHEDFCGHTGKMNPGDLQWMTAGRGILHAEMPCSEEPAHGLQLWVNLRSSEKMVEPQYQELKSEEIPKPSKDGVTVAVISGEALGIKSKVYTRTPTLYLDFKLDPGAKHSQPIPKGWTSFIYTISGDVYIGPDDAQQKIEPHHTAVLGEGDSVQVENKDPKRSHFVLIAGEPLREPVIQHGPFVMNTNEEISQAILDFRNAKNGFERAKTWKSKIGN
inactive: [1] 0.006 | [2] 0.019 | [3] -0.011 | [4] -0.032 | [5] 0.012 | [6] 0.003 | [7] -0.07 | [8] 0.016 | [9] -0.008 | [10] -0.012 | [11] 0.017 | [12] -0.05 | [13] 0.019 | [14] 0.099 | [15] -0.035 | [16] -0.058 | [17] -0.008 | [18] -0.021 | [19] 0.008 | [20] -0.006

PPP2R5C isoform 4 (UniProt Q13362)
inactive: [1] 0.059 | [2] -0.014 | [3] -0.022 | [4] -0.01 | [5] -0.08 | [6] -0.03 | [7] -0.047 | [8] -0.036 | [9] 0.009 | [10] -0.007 | [11] -0.05 | [12] 0 | [13] 0.015 | [14] -0.051 | [15] 0.213 | [16] -0.034 | [17] 0.025 | [18] -0.11 | [19] -0.077 | [20] 0.055

PRKCD (UniProt Q05655)
Sequence of UniProt Q05655 (Q05655 whole entry, looked up): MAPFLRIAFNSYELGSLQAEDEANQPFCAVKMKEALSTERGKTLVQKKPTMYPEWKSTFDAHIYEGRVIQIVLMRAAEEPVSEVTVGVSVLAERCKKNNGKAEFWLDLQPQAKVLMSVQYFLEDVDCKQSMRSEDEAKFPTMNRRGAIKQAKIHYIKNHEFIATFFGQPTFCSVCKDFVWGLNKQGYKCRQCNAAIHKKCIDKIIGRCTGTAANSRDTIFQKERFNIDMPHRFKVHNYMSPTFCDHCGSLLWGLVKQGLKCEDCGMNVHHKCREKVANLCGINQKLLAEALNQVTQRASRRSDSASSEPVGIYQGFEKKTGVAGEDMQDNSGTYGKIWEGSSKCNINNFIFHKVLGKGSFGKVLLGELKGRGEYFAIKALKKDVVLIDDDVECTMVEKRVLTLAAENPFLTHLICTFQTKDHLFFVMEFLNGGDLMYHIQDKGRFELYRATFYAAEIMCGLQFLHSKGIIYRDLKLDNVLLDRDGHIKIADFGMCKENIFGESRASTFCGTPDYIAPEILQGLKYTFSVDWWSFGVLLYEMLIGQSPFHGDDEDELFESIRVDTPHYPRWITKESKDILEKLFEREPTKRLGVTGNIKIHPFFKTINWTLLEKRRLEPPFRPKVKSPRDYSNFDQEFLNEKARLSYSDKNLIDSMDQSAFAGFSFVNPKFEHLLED
active: [9] 0.235
inactive: [1] -0.082 | [2] 0.036 | [3] -0.012 | [4] -0.032 | [5] -0.003 | [6] -0.009 | [7] 0.056 | [8] -0.031 | [10] 0.002 | [11] -0.143 | [12] 0.003 | [13] -0.011 | [14] -0.135 | [15] 0.024 | [16] 0.009 | [17] 0.015 | [18] 0.005 | [19] -0.069 | [20] 0.007

PI4KB (UniProt Q9UBF8)
Sequence of UniProt Q9UBF8 (Q9UBF8 whole entry, looked up): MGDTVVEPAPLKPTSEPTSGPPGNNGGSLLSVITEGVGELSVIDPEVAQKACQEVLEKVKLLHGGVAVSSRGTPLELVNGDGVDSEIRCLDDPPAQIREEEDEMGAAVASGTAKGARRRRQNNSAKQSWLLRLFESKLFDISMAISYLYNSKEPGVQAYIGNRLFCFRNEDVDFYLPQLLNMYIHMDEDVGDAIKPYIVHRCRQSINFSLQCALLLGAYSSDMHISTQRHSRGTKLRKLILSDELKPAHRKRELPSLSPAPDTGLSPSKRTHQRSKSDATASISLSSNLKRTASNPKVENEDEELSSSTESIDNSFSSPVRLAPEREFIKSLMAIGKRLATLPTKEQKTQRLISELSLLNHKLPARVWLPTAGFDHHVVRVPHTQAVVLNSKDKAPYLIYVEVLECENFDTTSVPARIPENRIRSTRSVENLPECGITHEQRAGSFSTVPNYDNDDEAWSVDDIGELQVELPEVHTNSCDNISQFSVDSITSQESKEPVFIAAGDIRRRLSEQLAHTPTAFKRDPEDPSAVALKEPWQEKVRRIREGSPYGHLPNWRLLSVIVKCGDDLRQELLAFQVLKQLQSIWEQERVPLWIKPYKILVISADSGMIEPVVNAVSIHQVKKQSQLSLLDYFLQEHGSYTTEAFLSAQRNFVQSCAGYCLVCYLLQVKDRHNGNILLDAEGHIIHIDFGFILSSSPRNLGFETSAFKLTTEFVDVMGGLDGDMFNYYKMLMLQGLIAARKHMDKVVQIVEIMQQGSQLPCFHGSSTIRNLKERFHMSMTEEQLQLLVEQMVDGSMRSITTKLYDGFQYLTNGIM
inactive: [1] 0.005 | [2] -0.032 | [3] 0.228 | [4] 0.094 | [5] 0.056 | [6] 0.081 | [7] -0.069 | [8] -0.001 | [9] -0.097 | [10] 0 | [11] 0.02 | [12] 0.031 | [13] -0.011 | [14] -0.01 | [15] 0.005 | [16] 0.011 | [17] -0.02 | [18] 0.055 | [19] -0.073 | [20] 0.014
